# From PubChem BioAssay
# IkB sig inh: IkB Signaling; Potency, µM (highest dose often 57.1 µM), for the others: at the top dose IkBa stabilization activation; hit rate 0.04% among 110,000; ABC-DLBCL IkBa-CBG/CBR dual luciferase ratio, 4 h; response scale: scaled: untreated 0%, proteasome inhibitor 100%; active = well fitted curve in the direction sought with a large enough effect in the signal ratio, not every such curve was filed as active; inconclusive = small, poorly fitted or top-dose-only effect, or a change in a side signal; the % refers to the signal ratio;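 also: the direction sought is a rising ratio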
#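 Luminescence ratio of IκBα-fused green versus native red beetle luciferase in OCI-Ly3 cells, 4 h post-doxycycline with compound; red signal alone, scaled from basal (0%) to zero light (-100%), flagged nonspecific or cytotoxic effects.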
# Imprint erasure: qHTS Assay for Compounds that Induce Erasure of Genomic Imprints | mouse ES Peg3-LacZ reporter, beta-gal luminescence, 40 h | Potency, µM (titrated, usually from 60.7 µM), without a hit: at the top dose activity change, positive = activation, actives largely listed as activators | hit rate 0.02% among 110,000 | AID 1948, 2009
#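 Readout: BetaGlo luminescence (5 min, room temp) for LacZ from the normally silent maternal Peg3 allele in female Peg3LacZ-Neo ES cells. Cells 300/well, 40 h, 37C, 5% CO2. Data normalized per plate to negative controls.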
# HEK293 cAMP ctrl: qHTS Assay for Agonists of the Thyroid Stimulating Hormone Receptor: Activators of Intracellular cAMP Concentrations in Parental HEK 293; parental HEK293 CNG cAMP sensor, membrane potential fluorescence; Potency, µM (doses to about 57.1 µM), inactives show top-dose activation, usual class: activators; hit rate 2.5% among 73,000; AID 938, 2007; also: % of control where 0% means no effect; nearly all actives have a fitted effect of over 55% in size
#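 Parental HEK 293 cells stably expressing a modified CNG channel (no TSHR) report cAMP rise as membrane depolarization. Membrane potential dye with 100 uM RO 20-1724 was loaded for 60 min at room temperature, then compound added for 30 min; fluorescence read at 590 nm.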
# p53ts 39C tox: qHTS Screen for Compounds that Selectively Target Cancer Cells with p53 Mutations: Cytotoxicity of p53ts Cells at the Nonpermissive Temperature; hit rate 1.5% among 130,000; Potency, µM (series often up to 46.1 µM), without a hit: at the top dose activity change, negative = cell killing, hits mostly cytotoxic; H1299-p53A138V viability at 39C, ATP luminescence, 24 h; also: % is scaled to controls: 0 for no effect and ±100 for the full control effect; nearly all actives have a fitted effect of over 55% in size
# p53ts 32C kill: qHTS Screen for Compounds that Selectively Target Cancer Cells with p53 Mutations: Cytotoxicity of p53ts Cells at the Permissive Temperature; AID 924, 2007; hit rate 0.93% among 130,000; H1299-p53A138V at 32C, ATP luminescence viability, 24 h; Potency, µM (titrated, usually from 46.1 µM), for inactives: top-dose activity change, negative = cytotoxicity, hits mostly cytotoxic;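 also: 0% = DMSO and -100% = full killing by reference compound; nearly all actives have a fitted effect of over 55% in size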
#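 Cells: H1299 p53ts (A138V), 600/well, pre-incubated 16–30 h at 37C. Cpd up to 46 uM, 24 h, 32C. Readout: ATPlite luminescence, 20 min RT. Normalization: DMSO vs tamoxifen 100 uM. AC50 by Hill equation.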
# TSHR ag: qHTS Assay for Agonists of the Thyroid Stimulating Hormone Receptor; HEK293-CNG-TSHR cells (CNG channel as cAMP sensor), membrane potential dye, cAMP; Potency, µM (highest dose often 57.1 µM), for the others: top-dose activation, actives largely listed as activators; AID 926, 2007; hit rate 0.48% among 73,000; active = well fitted activation curve with a large enough effect in the main read-out, with a control signal flat, not every such curve was filed as active; inconclusive = small, poorly fitted or top-dose-only effect, or a change in a side signal; inactive = no such curve, though single readings can be large or run the other way; % of control where 0% means no effect;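 also: the control signal comes from parental cells without the receptor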
# Target sequence (P16473 whole entry, looked up): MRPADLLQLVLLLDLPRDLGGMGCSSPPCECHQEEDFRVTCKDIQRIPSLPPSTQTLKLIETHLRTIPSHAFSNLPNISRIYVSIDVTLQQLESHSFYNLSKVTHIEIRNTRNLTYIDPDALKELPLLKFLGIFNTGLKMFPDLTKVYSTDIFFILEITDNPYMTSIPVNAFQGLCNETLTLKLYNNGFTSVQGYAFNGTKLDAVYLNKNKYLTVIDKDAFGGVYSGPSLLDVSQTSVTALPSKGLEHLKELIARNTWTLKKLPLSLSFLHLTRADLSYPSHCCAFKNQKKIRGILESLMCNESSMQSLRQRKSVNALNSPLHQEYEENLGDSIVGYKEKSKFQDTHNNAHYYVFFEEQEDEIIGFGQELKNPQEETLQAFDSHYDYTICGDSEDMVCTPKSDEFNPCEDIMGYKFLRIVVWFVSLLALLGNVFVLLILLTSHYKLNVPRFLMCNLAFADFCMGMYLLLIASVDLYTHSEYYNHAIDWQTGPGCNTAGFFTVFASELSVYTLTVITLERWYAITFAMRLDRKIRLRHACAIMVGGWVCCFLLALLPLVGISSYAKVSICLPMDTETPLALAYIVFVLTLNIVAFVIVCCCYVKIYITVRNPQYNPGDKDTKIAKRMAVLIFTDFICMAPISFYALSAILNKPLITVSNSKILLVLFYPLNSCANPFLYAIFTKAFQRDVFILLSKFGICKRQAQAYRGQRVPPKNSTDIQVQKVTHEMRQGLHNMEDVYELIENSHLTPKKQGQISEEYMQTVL
#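 HEK 293 cells stably expressing TSHR and a cAMP-gated CNG channel; parental CNG-only cells as counterscreen. Cells preloaded 60 min with membrane potential dye plus 100 uM RO 20-1724, then compound 30 min; fluorescence read at 590 nm.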
# An asterisk follows results filed as active; ? = inconclusive; nt = no result shown; [ ] = remark or other dose. Rows were chosen to be rich in hits. Some 3.1% of all compounds tested hit in one or more screens of this group. Unless noted, calls follow the shape of the dose curve; as a rule, active = well fitted curve in the direction sought with a large enough effect; inconclusive = small, poorly fitted or top-dose-only effect, or another doubt; inactive = no such curve, though single readings can be large; an effect the other way counts as inactive or inconclusive. Potency is read from the fitted curve at half-maximal effect.
SMILES,IkB sig inh,Imprint erasure,HEK293 cAMP ctrl,p53ts 39C tox,p53ts 32C kill,TSHR ag
N#Cc1cc(C(=O)c2ccccc2OCC(=O)Nc2ccccc2)cn(C2CCCCC2)c1=O,nt,nt,nt,2%,-2%,nt
C=Cc1ccc(Cn2c(C(=O)O)c(CNCc3ccccc3)c3ccc(C)cc32)cc1,?,3%[10.9 µM],nt,16µM*,?,nt
CC1CCN(C(=O)COC(=O)c2n[nH]c3ccccc23)CC1,8%,-42%,1%,10µM*,?,-10%
c1ccc(CCc2ccccc2-c2nc(-c3ccccn3)no2)cc1,?,-24%,25µM*,-2%,5%,?
O=C(CSCc1cnn(-c2ccccc2)c1-n1cccc1)NCCN1CCOCC1,-1%,-7%,12%,4%,-13%,6%
COc1ccc(C(C)=O)cc1COC(=O)c1ccc2c(c1)OCO2,-1%,-5%,32µM*,0%,8%,?
O=C(C1CCC(Cn2c(=O)c3sccc3n(Cc3ccccc3)c2=O)CC1)N1CCOCC1 (stereo not drawn),-1%,-7%[10.9 µM],nt,-12%,-2%,nt
Cc1ccccc1NC(=O)c1cnc2ccccn2c1=O,nt,nt,1%,16µM*,10µM*,-2%
CC1CCN(c2ccc(-c3nc(-c4ccccc4)no3)cc2[N+](=O)[O-])CC1,?,-14%[10.9 µM],nt,22µM*,17%,nt
Cc1ccc2c(c1)c(=O)c(C(=O)c1ccncc1)cn2CC(=O)Nc1c(C)cccc1C,0%,-11%[10.9 µM],nt,1%,-4%,nt
CN(C)c1ccc2c(c1)OC(N)=C(C#N)C2c1cccc(F)c1 (stereo not drawn),?,-28%,32µM*,-12%,?,?
Cc1ccc(S(=O)(=O)N2CCN(C(=O)CN3CCc4ccccc4C3)CC2)cc1,4%,-14%,10µM*,-20%,2%,?
C=C[C@]1(C)C[C@H](OC(=O)CO)[C@]2(C)C3C(=O)CC[C@]3(CC[C@H]2C)[C@H](C)[C@H]1O (stereo partly drawn),1%[11.4 µM],-4%[10.9 µM],3%[11.4 µM],8%[9.22 µM],14%[9.22 µM],-6%[11.4 µM]
C=COCC1CN2C(CCC(C)C2c2ccc(Br)cc2)C(=O)O1 (stereo not drawn),nt,nt,?,6%[9.22 µM],4%[9.22 µM],?
Cc1ccc(NC(=O)Cn2c(=O)c3cc(Cl)ccc3n3nncc23)cc1,0%,2%[10.9 µM],nt,5%,12%,nt
COc1ccc(CCNC(=O)Cn2c(=O)c3cccn3c3ccc(F)cc32)cc1OC,0%,-12%[10.9 µM],nt,12%,5%,nt
CCOc1ccc(OCC)c(NC(=O)C2COc3ccccc3O2)c1 (stereo not drawn),0%,-13%,32µM*,-7%,-11%,?
COc1ccc(-c2nc3ccccc3n2Cc2ccc(Cl)cc2)cc1,?,?,nt,38%,-7%,nt
O=C(CN(CCc1ccccc1)C(=O)Cn1nnc(-c2cccs2)n1)NCc1ccco1,0%,-3%,25µM*,-7%,8%,?
Cc1nn(C(C)(C)C)c(OC(=O)c2ccc3c(c2)OCO3)c1S(=O)(=O)c1ccccc1,-2%,12%,?,16µM*,-19%,?
COc1ccc(Nc2oc(-c3ccc(COc4cccc(C)c4)o3)nc2C#N)cc1,-1%,-15%[10.9 µM],nt,3%,?,nt
Cc1ccccc1C(=O)Oc1cc(-c2ccc3c(c2)OCO3)cc(=O)c2c(C)oc(C)c12,?,-8%[10.9 µM],nt,-1%,6%,nt
Cc1ccc(C(C)C)c(OCC(=O)Nc2cccc(-c3nc4ncccc4o3)c2)c1,?,-8%[10.9 µM],nt,16µM*,?,nt
O=C(Nc1cc(Cl)cc(Cl)c1)c1ccc(F)c(S(=O)(=O)NC2CCCC2)c1,-3%,-15%[10.9 µM],nt,13µM*,?,nt
COc1ccc(CCNC(=O)CCCCn2c(=O)c3ccccc3n(CC(=O)Nc3ccccc3C)c2=O)cc1OC,-2%,-8%[10.9 µM],nt,3%,8%,nt
SMILES,IkB sig inh,Imprint erasure,HEK293 cAMP ctrl,p53ts 39C tox,p53ts 32C kill,TSHR ag
COC(=O)C(C(C)=O)C(=O)C(Cc1ccccc1)NC(=O)OCc1ccccc1 (stereo not drawn),nt,nt,1%[11.4 µM],6%[9.22 µM],-6%[9.22 µM],-1%[11.4 µM]
N=c1c(C(=O)NCc2ccco2)cc2c(=O)n3ccccc3nc2n1Cc1ccccc1,7%,-7%,-129%,-15%,-11%,?
O=C(CSc1cccc2cccnc12)N1CCCC1,4µM*,-36%,0%,-14%,2%,nt
CCN(C(=O)c1c(-c2ccccc2)noc1C)c1ccccc1,3%,-12%,8%,-7%,4%,10µM*
Oc1c([C@H](Nc2ccccn2)c2ccccc2)ccc2cccnc12,5%[11.4 µM],-15%[10.9 µM],9%[11.4 µM],?,-16%[9.22 µM],1%[11.4 µM]
COc1ccc(-c2onc(C)c2C)cc1S(=O)(=O)NCc1ccco1,0%,-4%[10.9 µM],nt,-23%,8%,nt
CCOC(=O)C1=C(C)OC(N)=C(C#N)C1C1CCCCC1 (stereo not drawn),1%,-15%,25µM*,-2%,-3%,?
COC(=O)c1ccc(C(NC(=O)OCc2ccccc2)/C(I)=C/[C@@H](C)C(=O)NCc2ccc(OC)c(O)c2)cc1 (stereo partly drawn),nt,-17%,23%,-4%,9%,25µM*
O=S(=O)(c1cccc(F)c1)N1CCC(Oc2ccc(-n3cnnn3)cc2)CC1,?,-6%[10.9 µM],nt,?,-13%,nt
CO[C@@H]1COC(=O)CC=C[C@@H](C)[C@@H]2C=C[C@H](O)[C@@H](COC(=O)C/C=C\[C@H]1C)O2,nt,nt,2%[11.4 µM],4%[9.22 µM],10%[9.22 µM],-1%[11.4 µM]
CCn1c(SCC(=O)c2cc(OC)ccc2OC)nnc1-c1ccncc1,5%,-25%,25µM*,16%,23%,?
